# In the supplement of paper PMC8253809:
# “And” between values parts separate entries of the source, which are not always exact repeats. Equal values may be shown once.
# Key:
# Assay in all cases: growth inhibition (% activity, log2 RLU normalised to DMSO / staurosporine); higher = more growth inhibition
# Conditions in all cases: 33 µM
# DIPGX29 = tested on: DIPGX29 (H3.3 K27M diffuse intrinsic pontine glioma line)
# Procedure, shortened: (§1)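 Approved drugs, at a single final concentration of about 33 μM, were applied in triplicate to pHGG cell lines and H9-derived neural stem cells for 7 days at 37 °C, 5% CO2. The growth-inhibition value is the replicate median of log2-transformed CellTiter-Glo luminescence normalised per plate to % activity between solvent and positive control wells.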
# DIPGX37 = tested on: DIPGX37 (H3.3 K27M diffuse intrinsic pontine glioma line)
# Procedure, shortened: as §1
# DIPGX7 = tested on: DIPGX7 (H3.3 K27M diffuse intrinsic pontine glioma line)
# Procedure, shortened: as §1
# DIPGX9 = tested on: DIPGX9 (diffuse intrinsic pontine glioma line)
# Procedure, shortened: as §1
# HGGX39 = tested on: HGGX39 (paediatric high-grade glioma line)
# Procedure, shortened: as §1
# HGGX6 = tested on: HGGX6 (H3.3 G34R paediatric high-grade glioma line)
# Procedure, shortened: as §1
# HNSC = tested on: HNSC
# Procedure, shortened: as §1
# SUDIPGIV = tested on: SUDIPGIV (diffuse intrinsic pontine glioma line)
# Procedure, shortened: as §1
# SUDIPGVI = tested on: SUDIPGVI (diffuse intrinsic pontine glioma line)
# Procedure, shortened: as §1
# SUDIPGXIII = tested on: SUDIPGXIII (diffuse intrinsic pontine glioma line)
# Procedure, shortened: as §1
SMILES,growth inhibition (DIPGX29),growth inhibition (DIPGX37),growth inhibition (DIPGX7),growth inhibition (DIPGX9),growth inhibition (HGGX39),growth inhibition (HGGX6),growth inhibition (HNSC),growth inhibition (SUDIPGIV),growth inhibition (SUDIPGVI),growth inhibition (SUDIPGXIII)
CCCCCCNC(=O)n1cc(F)c(=O)[nH]c1=O,5.51%,0.97%,4.27%,14%,6.44%,9.38%,24.6%,11.2%,3.57%,2.43%
CC(c1cc2ccccc2s1)N(O)C(N)=O (configuration not stated),0.492%,-0.829%,0.715%,-0.313%,-0.313%,-1.42%,-0.145%,-2.98%,-1.81%,0.685%
COc1c2occc2cc2ccc(=O)oc12,-0.546%,-5.42%,-1.53%,-1.09%,-2.13%,-2.24%,0.777%,-2.41%,-9.54%,-0.581%
Cc1ccc(Nc2nccc(N(C)c3ccc4c(C)n(C)nc4c3)n2)cc1S(N)(=O)=O,3.74% and 7.46%,4.99% and 1.63%,5% and 10.4%,3.67% and 7.92%,6.65% and 10.2%,5.31% and 11.1%,4.18% and 9.11%,4.44% and 6.85%,5.08% and 5.8%,3.27% and 1.33%
N=C(N)NC(=O)c1nc(Cl)c(N)nc1N,1.79% and -1.36%,1.85% and 0.649%,1.7% and 0.904%,2.64% and 0.337%,2.38% and 4%,-0.794% and 0.512%,–,7.17% and 6.85%,2.25% and 2.53%,-0.984% and -0.159%
Clc1ccc2c(c1)C(N1CCNCC1)=Nc1ccccc1O2,0.461%,1.52%,1.07%,1.29%,4.43%,-0.239%,0.635%,0.284%,2.1%,0.741%
CCCCOc1ccc(CC(=O)NO)cc1,4.76%,1.97%,54.5%,3.15%,12.5%,12.9%,17.1%,3.36%,-3.3%,-0.824%
CC(C)/N=c1\cc2n(-c3ccc(Cl)cc3)c3ccccc3nc-2cc1Nc1ccc(Cl)cc1,12.5%,10.3%,11.1%,5.47%,10%,7.37%,66.1%,21.9%,5.83%,5.35%
O.O=[Si]=O.O=[Si]=O.O=[Si]=O.O=[Si]=O.[O]=[Mg].[O]=[Mg].[O]=[Mg],-0.0369%,-0.00885%,-1.3%,0.668%,1.22%,0.613%,-1.22%,0.589%,0.8%,0.62%
COC(=O)Nc1nc2cc(C(=O)c3ccc(F)cc3)ccc2[nH]1,5.17%,7.48%,3.54%,6.48%,-0.271%,3.94%,63.6%,-1.42%,0.822%,5.19%
Oc1ccc(OC2CCCCO2)cc1 (configuration not stated),-0.0269%,0.922%,1.6%,1.43%,2.89%,2.46%,-1.26%,0.845%,0.118%,0.895%
CN1CCN(c2c(F)cc3c(=O)c(C(=O)O)cn(CCF)c3c2F)CC1,1.06%,4.17%,2.04%,2.14%,2.42%,-0.149%,5.69%,2.18%,2.45%,-2.39%
COCCOC(=O)C1=C(C)NC(C)=C(C(=O)OC/C=C/c2ccccc2)C1c1cccc([N+](=O)[O-])c1 (configuration not stated),2.85%,2.42%,5.44%,5.34%,5.91%,4.61%,5.17%,6.24%,3.03%,0.864%
COc1ccc2c(c1)c(CC(=O)O)c(C)n2C(=O)c1ccc(Cl)cc1,-3.09%,-0.682%,0.11%,-3.3%,-3.42%,-2.79%,-3.23%,-6.71%,-7.35%,2.32%
Cc1ncc(CO)c(CO)c1O,0.532%,1.29%,0.82%,0.826%,-0.552%,2.21%,1.1%,0.59%,0.153%,-0.917%
CCN(CC)CC#CCOC(=O)C(O)(c1ccccc1)C1CCCCC1 (configuration not stated),7.11% and -0.14%,-0.636% and -1.02%,8.09% and 5.01%,1.99% and -2.12%,4.03% and -0.183%,1.74% and -0.191%,–,3.76% and -2.81%,-0.8% and -5.89%,1.45% and 2.55%
CCC1=C(C)CN(C(=O)NCCc2ccc(S(=O)(=O)NC(=O)N[C@H]3CC[C@H](C)CC3)cc2)C1=O,1.44%,2.15%,-0.131%,1.61%,-0.27%,0.0487%,4.42%,-0.00514%,1.62%,0.817%
Cc1cccn2c(=O)c(-c3nnn[nH]3)cnc12,0.15%,-1.28%,-0.946%,0.426%,1.29%,-0.465%,-1.69%,-0.133%,0.709%,1.3%
CS(=O)(=O)CCNCc1ccc(-c2ccc3ncnc(Nc4ccc(OCc5cccc(F)c5)c(Cl)c4)c3c2)o1,6.23% and 13.7%,3.79% and 6.67%,8.64% and 16.6%,4.74% and 6.77%,7.08% and 12.7%,3.29% and 14.5%,–,3.14% and -0.238%,-6.01% and 3.84%,0.448% and 1.79%
CS(=O)(=O)c1ccc([C@@H](O)[C@@H](CF)NC(=O)C(Cl)Cl)cc1,3.83%,-0.106%,1.63%,2.53%,12.9%,5.33%,15.9%,24.6%,2.59%,38%
O=C(O)CSCC(=O)NC1CCSC1=O (configuration not stated),0.54%,-0.388%,-0.264%,-0.495%,0.576%,-1.19%,-1.48%,0.118%,1.47%,-6.51%
CCCSc1nc(N[C@@H]2C[C@H]2c2ccc(F)c(F)c2)c2nnn([C@@H]3C[C@H](OCCO)[C@@H](O)[C@H]3O)c2n1,2.23%,3.23%,4.99%,1.97%,5.25%,1.74%,20.6%,3.4%,3.52%,0.841%
C[C@]12CC[C@H](O)CC1=CC[C@@H]1[C@@H]2CC[C@]2(C)C(c3cccnc3)=CC[C@@H]12,-2.51%,-0.544%,0.888%,2.81%,3.94%,-0.894%,-6.23%,0.327%,-2.29%,-1.17%
